Experimental data: PubChem BioAssay AID1850 (Southern Research Specialized Biocontainment Screening …, 2009)
Screen size: about 310,000 compounds; about 1,000 (0.32%) were called active. Not all results are given here. Potency and affinity values are given separately. Unmarked numbers belong to inactive results. How the calls were made is not given here.

test: PhoP regulon inhibitors, Salmonella typhi PhoP promoter GFP reporter, confirmatory (AID 1850); conditions: fluorescence, 4 h, at 50 µM, stronger effect = higher value;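 further: 0% = induced wells with vehicle and 100% = uninduced wells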

SMILES	inhibition [%]
CN(CCCCN1CCOCC1)Cc1nc(-c2ccc3c(c2)OCO3)no1	-10.5
CCn1cc(C(=O)c2cccs2)c2ccccc21	-0.847
O=C(CSc1nnc(SCc2ccccc2)s1)N/N=C/C=C/c1ccccc1[N+](=O)[O-]	8.59
CCn1cc(C(=O)N2CCN(c3ccccc3F)CC2)c(=O)c2ccc(C)nc21	-6.12
c1ccc(-c2cc(-c3ccncc3)nc3ccc4ccccc4c23)cc1	-9.12
Cc1ccc2nc(/C(C#N)=C/c3ccc(-c4cccc([N+](=O)[O-])c4)o3)[nH]c2c1	-10.4
N#C/C(=C\c1ccc([N+](=O)[O-])o1)c1nc2ccccc2[nH]1	7.25
COC(=O)c1[nH]c2cc(OC)ccc2c1NC(=O)c1ccc2c(c1)OCO2	-8.72
CCc1sc(C(=O)Nc2cccnc2)cc1Br	-8.13
COc1ccc(NC(=O)c2cccs2)cn1	2.51
CCc1cc(C(=O)Nc2ccc(OC)nc2)sc1C	4.89
O=C(Nc1cccnc1)c1ccc(Br)s1	12.6
O=S(=O)(c1ccc(-c2csc(-c3cccnc3)n2)cc1)N1CCCC1	0
Cc1cc(C)n(CC(O)Cn2cnc3c2c(=O)n(C)c(=O)n3C)n1 (configuration not stated)	-7.83
CCN(CC(=O)NCc1ccc(Cl)cc1)C(=O)CSc1cccc(C(F)(F)F)c1	5.75
COc1ccc(C2=NN(CN3C(=O)C(=O)c4ccccc43)C(c3ccc(OC)cc3)C2)cc1 (configuration not stated)	-8.46
Cc1nc2c(C#N)cnn2c2c1CCN(Cc1ccccc1)N2C	0.51
Nc1ccc2nonc2c1[N+](=O)[O-]	-75.7
Nc1cc(N2CCCCCC2)c2nonc2c1[N+](=O)[O-]	-0.89
COCCn1c(=S)[nH]c2cc(C(=O)NCCCN3CCOCC3)ccc2c1=O	-1.91
O=C(NC1CCSC1=O)c1cccc(Cl)c1 (configuration not stated)	3.01
CN1/C(=C\C=O)C(C)(C)c2ccccc21	1.84
CCN1/C(=C\C=C\C2=[N+](CC)c3ccccc3C2(C)C)C(C)(C)c2ccccc21	-46.5
O=C(Nc1cc2c3c(c1)CC(=O)N3CCC2)c1cccc(F)c1	6.53
O=C(c1ccc(F)cc1)c1ccc(N2CCCCC2)cc1	-11.2

SMILES	inhibition [%]
CN(CC(=O)Nc1ccc(S(N)(=O)=O)cc1)c1ccccc1	14.4
CSc1ccccc1C(=O)Nc1cc(C)ccc1C	7.98
Cc1ccccc1NC(=O)c1ccccc1O	4.26
O=C(N/N=C/c1cc2ccccc2[nH]1)c1ccccc1Cl	12.6
O=[N+]([O-])c1cccc(-c2cc3ccccc3[nH]2)c1	-7.23
COc1ccc(N(CC(=O)N2CCN(c3cc(C)ccc3C)CC2)S(=O)(=O)c2c(C)noc2C)cc1	4.32
CCC(C)NC(=O)C1c2ccccc2C(=O)N(c2ccc(OC)cc2)C1c1ccc(OC)cc1 (configuration not stated)	-3.48
O=C(N/N=C/c1cc2c(cc1Cl)OCO2)c1ccncc1	-3.87
O=C(N/N=C/c1ccc(O)cc1O)c1ccncc1	1.18
O=C(N/N=C/c1cc(Br)c(O)c(Br)c1O)c1cccnc1	-12.7
O=C(N/N=C/c1cc2ccccc2nc1Cl)c1ccncc1	-3.32
Nc1nonc1-n1nnc(C(=O)N/N=C/c2ccc(Br)cc2)c1CSC1=NCCS1	6.84
O=C(N/N=C/c1ccccc1Cl)c1ccncc1	-2.44
O=C(N/N=C/c1cc(Br)c(O)c(Br)c1)c1cccnc1	19.1
Nc1nonc1-n1nnc(C(=O)N/N=C/c2c(Cl)cccc2Cl)c1CSC1=NCCS1	-8.07
COc1ccc(CNC(=O)CCNS(=O)(=O)c2ccc(Br)s2)cc1	-1.05
O=C(CN1C(=O)C2C3C=CC(C3)C2C1=O)Nc1nc(SCc2ccc(Cl)cc2)n[nH]1 (configuration not stated)	3.67
O=C(O)COCC(=O)NC1CCN(Cc2ccccc2)CC1	-0.41
CC(CN1CCCCC1)OC(=O)c1ccccc1F (configuration not stated)	-3.63
Cc1nn(C(C)C(=O)NC2CCC(C)CC2)c(=O)c2nn(-c3ccccc3)c(C)c12 (configuration not stated)	-5.27
Cc1ccc(Cl)cc1NC(=O)C1CC(=O)Nc2ncnn21 (configuration not stated)	-13
Nc1nonc1C(=O)N/N=C/c1ccc(Br)o1	-7.75
O=C(N/N=C/c1coc2ccc(Cl)cc2c1=O)c1ccncc1	-3.86
Nc1nonc1C(=O)N/N=C/c1cc2c(cc1Br)OCO2	-18.8
O=C1NCCCC1C(=O)N/N=C/c1ccccc1O (configuration not stated)	-6.72

SMILES	inhibition [%]
CNC(=S)N/N=C/c1cc(Br)cc(Br)c1O	6.75
O=C(C[n+]1ccccc1)N/N=C/c1cc(Br)cc(Br)c1O	1.91
O=C(N/N=C/c1ccccc1O)NC12CC3CC(CC(C3)C1)C2	6.48
O=C(N/N=C/c1ccc(Cl)cc1Cl)c1ccncc1	-12.1
CCOC(=O)C1CCCCN1Cc1cccc(OC)c1OC (configuration not stated)	-6.91
CCC(=O)NC(=S)Nc1ccc(NC(=O)c2ccco2)c(OC)c1	-4.57
Cc1cc(=O)c(C(=O)O)nn1-c1cccc(C(F)(F)F)c1	3.22
Cc1[nH]n(-c2ccccc2)c(=O)c1/C=N/NC(=O)c1ccc(O)cc1O	4.8
Cc1ccc(C)c(CN2CCC(CNC(=O)CCc3nnc4ccc(N5CCCCC5)nn34)CC2)c1	-0.65
O=C(CSc1nnc(CNC(=O)c2cccs2)o1)Nc1cccc(Cl)c1	-8.62
O=C(CC1SC(N2CCCC2)=NC1=O)Nc1ccc(C(=O)N2CCN(c3cccc(Cl)c3)CC2)cc1 (configuration not stated)	-3.88
Cc1ccc(S(=O)(=O)N[C@@H](CO)C(=O)N[C@@H](Cc2ccc(O)cc2)C(=O)O)cc1	3.35
Cc1ccc2c(c1)NC(=O)C(CC(=O)NCCCN1CCCCC1)O2 (configuration not stated)	-5.47
COc1cc(Cl)c(C)cc1NC(=O)CCCN1C(=O)CCC1=O	-6.87
CN1CCN(C(=O)c2ccc(CS(=O)Cc3ccc(Cl)cc3)o2)CC1 (configuration not stated)	-3.59
COc1cccc(CNS(=O)(=O)c2ccc(S(=O)(=O)NC3CC3)cc2)c1	0.68
CCCc1cc(=O)oc2c3c(cc(OCC(=O)N4CCC[C@H]4C(=O)O)c12)OC(C)(C)CC3	-1.72
COc1ccc(CNC(=O)CSc2nnnn2-c2ccc(O)cc2)cc1	4.45
Cc1ccc(CN2CCC(CNS(=O)(=O)c3ccc(-c4ccc(=O)[nH]n4)s3)CC2)cc1	-17.1
Cc1ccc(Nc2nc(N)nc(CSC(=S)N3CCN(c4ccccc4)CC3)n2)cc1	5.34
COc1ccccc1NC(=O)Nc1ccc(CC#N)cc1	-23.3
O=c1oc2ccccc2n1Cc1ccccc1F	0.75
O=c1[nH]cc(NCCc2ccccc2)c(=O)[nH]1	2.68
O=C(CP(=O)(c1ccccc1)c1ccccc1)N/N=C/c1cc(Br)cc(Br)c1O	-0.96
O=C(N/N=C/c1cc(Cl)ccc1O)c1ccc(Br)cc1	-15.2

SMILES	inhibition [%]
O=C(N/N=C/c1cc(Br)cc(Br)c1O)c1cccc(S(=O)(=O)N2CCOCC2)c1	17.9
O=C(N/N=C/c1cc([N+](=O)[O-])ccc1O)c1ccncc1	12.7
O=C(N/N=C/c1cccnc1)c1cccc(Cl)c1	41
CC(=O)Nc1ccc(C(=O)N/N=C/c2cc(Br)cc(Br)c2O)cc1	-13.1
COc1c(Br)cc(Br)cc1/C=N/NC(=O)c1ccncc1	-12.1
O=C(CNC(=O)c1ccncc1)N/N=C/c1cc(Br)ccc1O	14.9
COc1ccccc1C(=O)Nc1nnc(SCC(=O)Nc2ccc3c(c2)oc2ccccc23)s1	-0.02
COc1cc(/C=C2/NC(=O)NC2=O)ccc1OCC(=O)Nc1ccc(F)cc1	1.58
C=CCn1c(CSc2ccc(C)cc2)n[nH]c1=S	2.92
Cn1ncc(Cl)c1C(=O)N1CCN(c2ncccn2)CC1	10.1
Cc1cccc(NC(=O)COC(=O)CCCC2=NS(=O)(=O)c3ccccc3N2)c1	-3.69
C=C(C)CC1N(c2cccc(OC)c2)C(=O)C2C(C(=O)O)C3C=CC21O3 (configuration not stated)	-1.1
CCCCn1c(=O)[nH]c(=O)c2c1nc(-c1cc(Br)ccc1OC)n2C	1.08
O=C(CSC(=S)N1CCCC1)Nc1ncc(Cl)cc1Cl	-5.14
CC(O)(CS(=O)(=O)Cc1ccccc1)C(=O)Nc1ccc(C(F)(F)F)cc1 (configuration not stated)	9.99
CCc1ccccc1NC(=O)COc1cccc(-n2cnnn2)c1	-5.08
CC(C)OCCCNC(=O)c1ccc(NC(=O)C2=CSCCO2)cc1	-8.42
COc1ccc(S(=O)(=O)N2CCN(c3ncccn3)CC2)cc1[N+](=O)[O-]	-20.4
Cc1ccc(Nc2cc(C)nn2-c2nc(C)cc(C)n2)cc1	5.85
Cc1cc(C)n(-c2nnc(C)c(=O)[nH]2)n1	-0.21
Cc1cc(Nc2ccccc2)n(-c2nc3ccccc3[nH]2)n1	-0.39
Cc1cc(C)n(-c2nc(O)cc(=O)[nH]2)n1	-1.88
